Source: PubChem BioAssay AID1159580 (chemical genetic matrix, 2015)
Where “and” joins values, the source holds several entries; their conditions need not be identical. Equal entries are not always repeated. Screen size: about 5,500 compounds; about 2,000 (36%) were called active. About 18% were inconclusive and are not listed. Rule as the data show it: active = normalized growth mostly below about 0.91 (no sharp cut-off); inconclusive = no clear call, values can overlap the other calls; inactive = mostly above about 0.92. The list shows a part of the results.

Assay: chemical genetic growth profiling, strain panel (AID 1159580);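 also: tested at 20 µM; growth read once vehicle control cultures reached saturation at 30 °C; 1 = growth at the plate median or of vehicle wells; lower values mean less growth of the strain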
Conditions: S. cerevisiae deletion strains, growth OD

Measured: normalized growth

C#C[C@]1(OC(C)=O)CCC2C3CCC4=CC(=O)CC[C@@H]4C3CC[C@@]21C (some centres not stated)
inactive: locus YAL013W, strain DEP1, hits give low values 0.97 | locus YAL021C, strain ccr4, hits give low values 0.988 | locus YAL026C, strain drs2, hits give low values 0.984 | locus YAL030W, strain snc1, hits give low values 0.986 | locus YBL061C, strain skt5, hits give low values 0.981 | locus YBR009C, strain hhf1, hits give low values 0.991 | locus YBR021W, strain FUR4, hits give low values 0.98 | locus YBR023C, strain chs3, hits give low values 0.976 | locus YBR171W, strain sec66, hits give low values 0.974 | locus YBR229C, strain ROT2, hits give low values 0.953 | locus YBR231C, strain swc5, hits give low values 1.01 | locus YBR279W, strain paf1, hits give low values 0.977 | locus YCL011C, strain gbp2, hits give low values 0.985 | locus YCL016C, strain dcc1, hits give low values 0.974 | locus YCL029C, strain bik1, hits give low values 0.96 | locus YCL069W, strain vba3, hits give low values 0.973 | locus YCR088W, strain abp1, hits give low values 0.99 | locus YDL005C, strain med2, hits give low values 0.971 | locus YDL035C, strain GPR1, hits give low values 0.972 | locus YDL040C, strain nat1, hits give low values 0.985 | locus YDL074C, strain BRE1, hits give low values 0.965 | locus YDL101C, strain DUN1, hits give low values 0.97 | locus YDL134C, strain PPH21, hits give low values 0.948 | locus YDL185W, strain tfp1, hits give low values 0.976 | locus YDL192W, strain arf1, hits give low values 0.961 | locus YDR001C, strain nth1, hits give low values 0.999 | locus YDR069C, strain doa4, hits give low values 0.969 | locus YDR101C, strain arx1, hits give low values 0.977 | locus YDR137W, strain rgp1, hits give low values 0.982 | locus YDR159W, strain sac3, hits give low values 0.936 | locus YDR162C, strain NBP2, hits give low values 0.961 | locus YDR195W, strain ref2 0.978 | locus YDR297W, strain sur2, hits give low values 0.994 | locus YDR318W, strain mcm21, hits give low values 0.941 | locus YDR334W, strain swr1, hits give low values 1.02 | locus YDR335W, strain msn5, hits give low values 0.978 | locus YDR388W, hits give low values 0.966 | locus YDR392W, strain spt3, hits give low values 0.828 | locus YDR502C, strain sam2, hits give low values 0.949 | locus YEL003W, strain gim4, hits give low values 1.01 | locus YEL037C, strain rad23, hits give low values 1 | locus YEL061C, strain CIN8 (second series), hits give low values 0.991 | locus YEL061C, strain CIN8, hits give low values 0.978 | locus YER015W, strain faa2, hits give low values 0.995 | locus YER016W, strain bim1, hits give low values 0.988 | locus YER110C, hits give low values 0.97 | locus YER111C, strain swi4, hits give low values 0.985 | locus YER155C, strain BEM2 (second series), hits give low values 0.975 | locus YER155C, strain BEM2, hits give low values 0.971 | locus YER167W, strain BCK2, hits give low values 0.974 | locus YFR010W, strain ubp6, hits give low values 1 | locus YGL078C, strain dbp3, hits give low values 0.989 | locus YGL086W, strain mad1, hits give low values 0.957 | locus YGL167C, strain pmr1, hits give low values 0.993 | locus YGL173C, strain kem1, hits give low values 0.989 | locus YGL227W, strain vid30, hits give low values 0.975 | locus YGL240W, strain doc1, hits give low values 1 | locus YGL248W, strain PDE1, hits give low values 0.967 | locus YGL253W, strain hxk2, hits give low values 1.01 | locus YGR135W, strain pre9, hits give low values 0.925 | locus YGR252W, strain gcn5, hits give low values 1.07 | locus YHR013C, strain ard1, hits give low values 0.955 | locus YHR027C, strain rpn1, hits give low values 1.01 | locus YHR030C, strain SLT2, hits give low values 0.975 and 0.933 | locus YHR079C, strain IRE1 (second series), hits give low values 0.969 | locus YHR079C, strain IRE1, hits give low values 0.92 | locus YHR094C, strain hxt1, hits give low values 0.981 | locus YHR129C, strain ARP1, hits give low values 0.974 | locus YHR142W, strain chs7, hits give low values 1 | locus YHR200W, strain rpn10, hits give low values 0.963 | locus YIL066C, strain RNR3, hits give low values 0.965 | locus YIL073C, strain SPO22, hits give low values 0.926 | locus YIL125W, strain kgd1, hits give low values 0.971 | locus YIR030C, strain dcg1, hits give low values 0.961 | locus YJL092W, strain hpr5, hits give low values 1 | locus YJL095W, strain BCK1 (second series), hits give low values 0.984 | locus YJL095W, strain BCK1, hits give low values 0.926 and 0.95 | locus YJL115W, strain asf1, hits give low values 0.982 | locus YJL129C, strain trk1, hits give low values 0.975 | locus YJL134W, strain LCB3, hits give low values 0.973 | locus YJL154C, strain vps35, hits give low values 0.985 | locus YJL164C, strain tpk1, hits give low values 0.99 | locus YJL166W, strain qcr8, hits give low values 0.995 | locus YJL168C, strain set2, hits give low values 0.97 | locus YJL187C, strain SWE1 (second series), hits give low values 0.961 | locus YJR043C, strain POL32, hits give low values 1.03 | locus YJR066W, strain TOR1, hits give low values 0.903
